Bioassay records from PubChem.
HTT cytoprotect – cytoprotection in Huntington HTT-Q103 PC12 cell model; PC12 HTT-Q103 induced, cytoprotection, ATP luminescence, 40 h; actives 0.14% (n = 230,000); Potency, µM (doses to about 56.4 µM), usual class: activators; further: nearly all actives have a fitted effect of over 45% in size
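Cells were plated at 1500 per well in phenol red-free DMEM with 5% equine and 5% calf serum. Tebufenozide (100 nM final) and compounds were added, then ATPlite reagent, and luminescence was read.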
ATXN viability – reduces viability in counter-screen for ATXN expression inhibitors | Potency, µM (doses to about 56.7 µM), usual class: cytotoxic | AID 651635 | S2 cells (HEK-293 line with an ATXN2-luciferase reporter) viability, CellTiter-Fluor protease fluorescence, 24 h | actives 0.49% (n = 400,000); further: nearly all actives have a fitted effect of over 40% in size
HepG2 tox – HepG2 cytotoxicity, counter-screen for TGF-b inhibitors; AID 588856; Potency, µM (series often up to 46.1 µM), actives largely listed as cytotoxic; HepG2 CAGA-GFP viability, ATP luminescence, 18 h; actives 0.76% (n = 410,000)
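CellTiter-Glo luminescence gave cytotoxicity after 18 hours at 37 degrees C. The cells were HepG2 CAGA-GFP in 1% FBS DMEM, stimulated with 500 pg/mL TGF-beta after compound addition. %Activity was normalised to no-cell wells (complete cell-killing) and DMSO (no toxicity), and curves were fitted and classified.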
ATXN2 expr inh – ATXN2 expression inhibition; Potency, µM (doses to about 57 µM), hits mostly inhibitors; actives 0.72% (n = 360,000); HEK-293 ATXN2-luciferase reporter, luminescence, 24 h; further: nearly all actives have a fitted effect of over 55% in size
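ATXN2-luciferase reporter cells (luciferase flanked by upstream and downstream ATXN2 gene portions) were treated 24 h at 37 °C with compounds at up to 57 uM. SteadyGlo luminescence gave expression; GF-AFC fluorescence gave viability.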
HTT aggregate – inhibitors of mutant huntingtin aggregate formation in PC12 cells. Potency, µM (series often up to 46.1 µM), most hits filed as inhibitors. PC12 HttQ103-GFP aggregates, Acumen cytometry, 40 h. actives 1.1% (n = 220,000); further: nearly all actives have a fitted effect of over 60% in size
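Quantitative HTS on tebufenozide-induced (100 nM) PC12 cells stably expressing polyQ103 Huntingtin exon 1–GFP. Reduction of bright GFP aggregates, detected by laser scanning cytometry after lysis, identified actives across the titration.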
TGFb SMAD3 inh – inhibitors of TGF-b signaling | HepG2 CAGA-GFP TGF-b/SMAD3 reporter, GFP fluorescence, 18 h; TGF-beta stimulated, 500 pg/mL final | Potency, µM (titrated, usually from 46.1 µM), hits mostly inhibitors | actives 1.2% (n = 410,000) | AID 588855; further: nearly all actives have a fitted effect of over 65% in size
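GFP signal (ex488/em500-530) from TGF-beta-stimulated HEPG2 CAGA-GFP cells, 500 pg/mL final, 18 h at 37 degrees C in DMEM plus 1% FBS, normalized to unstimulated and DMSO-stimulated controls.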
A number is an active result; i = inactive; ? = inconclusive; nt = no result shown; [ ] = remark or other dose. The list is not random: actives were taken first. Their share in the collection is about 2.8%. The call rests on the fitted dose curve; in most records, active means well fitted curve in the direction sought with a large enough effect; inconclusive means small, poorly fitted or top-dose-only effect, or another doubt; inactive means no such curve, though single readings can be large; an effect the other way counts as inactive or inconclusive.

SMILES	HTT cytoprotect	ATXN viability	HepG2 tox	ATXN2 expr inh	HTT aggregate	TGFb SMAD3 inh
CN(C)CC(CCC(CN(C)C)C(=O)c1ccccc1)C(=O)c1ccccc1 (stereo unspecified)	?	7.5µM	i	7.5µM	?	6.3µM
COc1ccc(CCN2C(=O)CC(N3CCOCC3)C2=O)cc1OC (stereo unspecified)	i[10 µM]	i	i	i	i	i
Cc1ccc(-n2ncc3c(NC4CCCCCC4)ncnc32)cc1Cl	nt	i	i	i	nt	i
CCN1/C(=C/c2ccc3cccc(C)c3[n+]2CC)Sc2ccccc21	i	?	14µM	?	1.1µM	i
O=C(Nc1ccccc1)N1CCC2(CC1)CCN(C(=O)c1cnccn1)CC2	3.5µM	nt	nt	nt	nt	nt
COc1ccc(CC(=O)Nc2sc3c(c2C(=O)Nc2cccc(Cl)c2)CCCCC3)cc1	nt	nt	18µM	?	nt	?
O=C(NN=Cc1cc(Cl)ccc1[N+](=O)[O-])c1cccc2ccccc12	nt	?	i	i	nt	i
COc1cc(NC(=O)Cn2ncc(Cl)c(Cl)c2=O)c(C)cc1[N+](=O)[O-]	i	17µM	i	27µM	?	?
CCCCCS(=O)(=O)c1oc(-c2cccs2)nc1S(=O)(=O)c1ccc(C)cc1	nt	nt	i	nt	nt	7.94µM
CCC(=O)c1ccc(OCC(O)Cn2c(C)nc3ccccc32)cc1 (stereo unspecified)	i[10 µM]	i	i	i	11µM	i
CC[C@@]1(O)C(=O)OCc2c1cc1n(c2=O)Cc2cc3cc(O)ccc3nc2-1	i	nt	nt	0.038µM	nt	nt
Cc1ccc(CSC(Nc2ccc(F)cc2)=C(C#N)C#N)cc1	i[10 µM]	i	i	i	6.3µM	7.1µM
O=[N+]([O-])c1ccc(/C=N/Nc2ncccc2[N+](=O)[O-])s1	nt	i	5µM	i	nt	i
Cc1cccc(C(O)c2ncc(-c3ccc(Cl)cc3)[nH]2)c1C (stereo unspecified)	nt	22µM	i	i	nt	?
COc1ccc[n+](CC(=O)c2ccc(F)cc2)c1	nt	nt	i	nt	nt	i
CN(CCC#N)c1ccc(/C=C/c2ccnc3ccccc23)cc1	nt	nt	i	nt	nt	?
COC(=O)c1cc(Cl)ccc1NS(=O)(=O)C(F)(F)F	nt	i	nt	i	nt	nt
CCOc1cccc(CNc2ccc(O)cc2)c1OCc1ccc(Cl)cc1Cl	i	?	i	?	?	?
NS(=O)(=O)c1ccc(NC(=O)c2c(F)cccc2Cl)cc1	i[10 µM]	i	i	i	i[9.22 µM]	i
C[n+]1ccc(/C=C/c2cc[n+](C)c3ccccc23)c2ccccc21	nt	nt	i	nt	nt	7.08µM
CC(C)CCNC1=NCCCCC1	i	i	11µM	i	i	?
O=C(C[n+]1ccccc1)c1ccc(-c2ccccc2)cc1	?	i	i	?	i	i
O=C(/C=C/c1ccccc1F)c1ccoc1	i	i	i	i	i	?
FC(F)(F)C(F)(F)C(F)(F)c1nc2ccccc2[nH]1	nt	nt	i	nt	nt	i
O=[N+]([O-])c1ccc(N2CCCC2)nc1N1CCCC1	i[10 µM]	i	i	i	i[9.22 µM]	i
C=CCC(C)(O)c1cccc(Br)c1 (stereo unspecified)	i	nt	nt	nt	nt	nt
CCS(=O)(=O)c1c([N+](=O)[O-])ncn1C	nt	?	i	nt	3.5µM	18µM
COc1cc(/C=C/C(=O)c2ccc3c(c2)OCCO3)cc(OC)c1OC	nt	?	i	?	nt	?
O=C(CSc1nc(-c2ccccc2)cn1-c1ccccc1)Nc1ccccc1	nt	?	i	i	nt	i
c1cncc(OC2CCN(Cc3ccc4c(c3)CN(Cc3ccc5c(c3)OCO5)CCO4)CC2)c1	nt	i	nt	nt	nt	nt
